Results reported in PubChem BioAssay AID449762 (Southern Research Specialized Biocontainment Screening …, 2010).
The whole screen tested about 330,000 compounds, of which about 1,900 (0.58%) were called active. Not shown: some 4% with an inconclusive outcome. Cut-off read from the data, not from the text of the source: inconclusive = inhibition above about 70% without an active follow-up result; inactive = below that. A selection follows. Entries with a potency or affinity are not part of this list.

Assay: M. tuberculosis growth inhibition, HTS (AID 449762);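 note: bacterial growth assessed after seven days of incubation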
Conditions: M. tuberculosis H37Rv growth inhibition, 7H9 media; at 25 µM; hits give high values

Row | Structure (SMILES) | inhibition
1 | COc1cccc(NC(=O)CN(C)C(=O)c2ccccc2Sc2ccccc2C#N)c1 | -24% (inactive)
2 | CCOC(=O)c1cc(NC(=O)c2ccccc2)c(=O)n2c1oc1ccccc12 | -3% (inactive)
3 | Oc1c(C(c2cccs2)N2CCN(c3ccccc3)CC2)ccc2cccnc12 (stereo not given) | 30.5% (inactive)
4 | Oc1c(C(c2ccccn2)N2CCCCC2)cc(Cl)c2cccnc12 (stereo not given) | 3% (inactive)
5 | COC(=O)Cc1ccc(NC(=S)N2CCC(Cc3ccccc3)CC2)cc1 | 6.07% (inactive)
6 | O=C(C1=C[C@H](c2coc3ccccc3c2=O)C[C@H](OCCCCO)O1)N1CCN(Cc2ccccc2)CC1 | 39.2% (inactive)
7 | CC(CC(=O)Nc1ccc(F)c([N+](=O)[O-])c1)c1ccccc1 (stereo not given) | -6.24% (inactive)
8 | CC(CC(=O)Nc1cc([N+](=O)[O-])ccc1Cl)c1ccccc1 (stereo not given) | 3.48% (inactive)
9 | CSCC[C@H](NC(=O)C1CCN(S(=O)(=O)c2ccc(C)cc2)CC1)C(=O)NCC1CCCO1 (stereo not given in full) | -8.31% (inactive)
10 | Cc1occc1-c1nnc(SCc2nnc(-c3ccc(Cl)cc3)o2)n1C | -6.71% (inactive)
11 | C[C@@H]1C[C@H]2[C@@H]3CCC4=CC(=O)C=C[C@]4(C)[C@@]3(F)[C@@H](O)C[C@]2(C)[C@H]1C(=O)CO | 18.9% (inactive)
12 | Cc1cccc(C)c1NC(=O)Cn1nnc(-c2ccc(CN3CCC(C)CC3)cc2)n1 | 5.96% (inactive)
13 | COC(=O)N/N=C\c1ccccc1OC/C=C/c1ccccc1 | 7.83% (inactive)
14 | CCOc1ccc(-c2cc(C)[n+](CCN3CCOCC3)c(-c3ccc(OCC)cc3)c2)cc1 | 12.3% (inactive)
15 | CCOc1ccc(-c2cc(C)[n+](CCO)c(-c3ccc(OCC)cc3)c2)cc1 | 4.23% (inactive)
16 | COC(=O)/C(=C/Nc1ccccc1)[N+](=O)[O-] | -4.18% (inactive)
17 | Cc1ccc(NC(=O)CS(=O)CC(=O)N(CC(=O)NC2CCCC2)c2ccc3c(c2)OCCO3)cc1 (stereo not given) | -4.13% (inactive)
18 | COc1cccc(CNCc2ccc(OC)cc2OC)c1 | 1.71% (inactive)
19 | COc1ccc(CNCc2ccc3ccccc3c2)c(OC)c1 | 12.2% (inactive)
20 | CCn1c2ccccc2c2cc(CN3CCN(S(C)(=O)=O)CC3)ccc21 | 7.91% (inactive)
21 | CCn1c2ccccc2c2cc(CN3CCN(S(=O)(=O)CC)CC3)ccc21 | 10.3% (inactive)
22 | CCn1cc(C(=O)N2CCCC(CO)(Cc3ccccc3C)C2)cn1 (stereo not given) | 0.25% (inactive)
23 | COc1cc2oc(=O)ccc2cc1[C@H](O)[C@@H](O)C(C)(C)O | -11.1% (inactive)

Row | Structure (SMILES) | inhibition
24 | COc1ccc(-c2c[n+]3c(n2-c2ccccc2)CCCCC3)cc1 | -4.08% (inactive)
25 | COc1ccc(-c2c[n+](CC(=O)c3ccccc3)c3n2CCCCC3)cc1 | 1.09% (inactive)
26 | CC(C)NC(=O)NC(=O)COC(=O)c1ccc(OC(F)(F)F)cc1 | 14.2% (inactive)
27 | CSc1nn(-c2ccc(C(=O)OC(C(=O)NC(N)=O)C(C)C)cc2)c(=S)s1 (stereo not given) | 50.6% (inactive)
28 | O=C(CN1CCN(S(=O)(=O)c2cccc(F)c2)CC1)NCC1(N2CCOCC2)CCCCC1 | 6.01% (inactive)
29 | CC(C)(C)C(=O)Nc1cc(C(F)(F)F)ccc1-n1ccnc1 | -0.21% (inactive)
30 | Fc1ccc(-n2c(Cn3nnc4ccccc43)n[nH]c2=S)cc1 | -5.75% (inactive)
31 | COc1ccccc1NC(=O)CSc1nnnn1C | -4.82% (inactive)
32 | COc1ccccc1NC(=O)c1ccc(NC(=O)CSc2nncn2C)cc1 | 7.82% (inactive)
33 | COc1ccccc1NS(=O)(=O)c1ccc2ccccc2c1 | 7.83% (inactive)
34 | CC1CCc2sc(C(=O)NCc3ccccn3)cc2C1 (stereo not given) | 4.08% (inactive)
35 | O=C(Nc1cccc2ccccc12)c1ccc([N+](=O)[O-])cc1 | 5.16% (inactive)
36 | CCOC(=O)C1CCCCN1S(=O)(=O)c1cc2c(cc1C)NC(=O)CO2 (stereo not given) | -3.9% (inactive)
37 | CCN(C(=O)Cn1ccc(C(F)(F)F)n1)c1c(N)n(Cc2ccccc2)c(=O)[nH]c1=O | -10% (inactive)
38 | O=C(COc1ccc([N+](=O)[O-])cc1)NNC(=S)NC(=O)c1ccc(Br)cc1 | 10.5% (inactive)
39 | Cc1ccc(S(=O)(=O)N(C)c2ccc(OCC(=O)OCC(=O)N(CC#N)c3ccccc3)cc2)cc1 | 15.9% (inactive)
40 | Cc1ccc(S(=O)(=O)N(C)c2ccc(OCC(=O)OCc3c(C)noc3C)cc2)cc1 | 47.9% (inactive)
41 | COc1ccc2[nH]cc(C3=CCNCC3)c2c1 | 67.9% (inactive)
42 | CN1CC=C(c2c[nH]c3ccccc23)CC1 | -13.7% (inactive)
43 | CCOc1cc(C2C3=C(CC(C)(C)CC3=O)N(CCCOC)C3=C2C(=O)CC(C)(C)C3)ccc1OC | 1.22% (inactive)
44 | CC(=O)Nc1ccc2c(c1)nc1n2CCOC1 | 8.99% (inactive)
45 | Cc1ccc(N(CC(=O)Nc2cc(Cl)ccc2Oc2ccccc2)S(C)(=O)=O)cc1C | 13.8% (inactive)
